Screens as filed in PubChem.
TGFb inhibitor: blocks TGF-b signaling | hit rate 1.2% among 410,000 | Potency, µM (titrated, usually from 46.1 µM), hits mostly inhibitors | AID 588855 | HepG2 CAGA-GFP TGF-b/SMAD3 reporter, GFP fluorescence, 18 h; TGF-beta stimulated, 500 pg/mL final; note: nearly all actives have a fitted effect of over 65% in size
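GFP signal (ex488/em500-530) from TGF-beta-stimulated HEPG2 CAGA-GFP cells, 500 pg/mL final, 18 h at 37 degrees C in DMEM plus 1% FBS, normalized to unstimulated and DMSO-stimulated controls.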
IL1B secr inh: inflammasome signaling inhibition, IL-1 beta readout; THP-1 LPS/ATP IL-1B secretion, AlphaLISA, 16 h; hits give low values; activity change, % at 57.5 µM; hit rate 4.7% among 360,000; AID 743279; in the data active = activity change below about -50%; inconclusive = mostly about -30% to -49%
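Secreted IL-1B measured by AlphaLISA bead assay after 16 h compound exposure of THP-1 cells; compounds (final up to 57.5 uM) added 1 h before LPS (250 ng/mL) and ATP (1.25 mM) stimulation; lower signal means less secretion.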
HT1080 IDH1KD tx: HT-1080 IDH1 knockdown cell toxicity (counter line); hit rate 2% among 360,000; Potency, µM (series often up to 46.1 µM), hits mostly cytotoxic; HT-1080 IDH1 knockdown viability, ATP luminescence, 48 h; AID 686971
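Cytotoxicity counter-line: IDH1KD HT-1080, 48 h, CellTiter-Glo. Curves classed by r2, magnitude and activity.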
HepG2 tox: counter-screen for TGF-b inhibitors: cytotoxicity in HepG2 cells; Potency, µM (doses to about 46.1 µM), usual class: cytotoxic; HepG2 CAGA-GFP viability, ATP luminescence, 18 h; AID 588856; hit rate 0.76% among 410,000
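HepG2 CAGA-GFP cells (1000/well, DMEM with 1% FBS) received compound, then TGF-beta at 500 pg/mL final, and were incubated 18 hours at 37 degrees C. Viability was read by CellTiter-Glo luminescence. Media-only wells were set as complete cell-killing and DMSO as no toxicity.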
Giardia killer: Giardia lamblia killing | hit rate 0.15% among 340,000 | activity change, % at 7.66 µM, hits read low | Giardia lamblia trophozoite viability; in the data active = activity change below about -80%; inconclusive = between about -30% and that limit;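 note: parasites exposed to compound for two days anaerobically before the ATP read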
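Compounds were tested on trophozoites seeded at 100 cells/well and held 48 hrs at 37 deg C anaerobically. An ATP-based luminescent kit measured the remaining live cells.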
HT1080-NT tox: kills 2HG-producing HT-1080-NT fibrosarcoma cells; AID 686970; HT-1080-NT fibrosarcoma viability, CellTiter-Glo ATP luminescence, 48 h; hit rate 1.6% among 360,000; Potency, µM (titrated, usually from 46.1 µM), hits mostly cytotoxic;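 note: NT is the 2HG producing partner of a matched IDH1 knockdown line; nearly all actives have a fitted effect of over 55% in size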
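Compounds were tested in concentration-response format on HT-1080-NT cells for 48 hours at 37 degrees C. Cell viability came from CellTiter-Glo luminescence; curves were classified by r2, response magnitude and activity.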
A number is an active result; - = inactive; ? = inconclusive; . = not tested or not shown. This is a sample that favours compounds with a hit; in the whole collection about 6.5% have one here. Unless noted, calls come from the whole dose curve; as a rule, active = well fitted curve in the direction sought with a large enough effect; inconclusive = small, poorly fitted or top-dose-only effect, or another doubt; inactive = no such curve, though single readings can be large; an effect the other way counts as inactive or inconclusive.

SMILES | TGFb inhibitor | IL1B secr inh | HT1080 IDH1KD tx | HepG2 tox | Giardia killer | HT1080-NT tox
N#Cc1nc(COc2ccccc2)oc1N1CCN(Cc2ccccc2)CC1 | - | ? | - | - | - | -
CC(C)COc1cccc(C(=O)Nc2cc(S(=O)(=O)N3CCOCC3)ccc2N2CCCC2)c1 | ? | . | - | - | - | -
CCC(Cc1ccccc1)NC(=O)C1=C(C)C(=O)OC12CCC(C)CC2 (stereo not drawn) | - | - | - | - | - | -
COc1ccc(OC)c(NC(=O)Cn2cc(C(=O)c3ccco3)c3ccccc32)c1 | - | - | - | - | - | -
O=S(=O)(c1ccccc1)N1CCC2(CC1)CO2 | - | - | - | - | - | -
CCC(C)NCCC(=O)Nc1ccc(Cl)c(S(=O)(=O)Nc2ccc(Cl)cc2)c1 (stereo not drawn) | - | -51 | 15µM | - | - | ?
COC(=O)Cn1cc(C(=O)C(C)(C)C)c2ccccc21 | - | -73.5 | - | - | - | -
COc1ccc(NC(=O)O[C@@H](C)[C@@H]2CN3CCc4c([nH]c5ccc(-c6ccc(OC)cc6)cc45)[C@@H]3C[C@@H]2N(C)C(=O)Nc2ccc(OC)cc2)cc1 | ? | - | - | - | . | -
Cc1ccc([N+](=O)[O-])cc1NC1CC(O)C(CO)O1 (stereo not drawn) | - | - | - | - | - | -
O=C(CCCc1cccs1)NCCc1c[nH]c2ccccc12 | - | - | - | - | - | -
COc1ccc(N2CCN(C(=S)Nc3ccc(OC)cc3OC)CC2)cc1 | - | - | - | - | - | -
CCOc1ccc(CCN2C(=O)C(=O)N([C@@H](CC(C)C)CN3CCC[C@H]3CN3C(=O)C(=O)NC[C@@H]3Cc3ccccc3)C[C@@H]2Cc2ccc(O)cc2)cc1 | . | - | ? | . | . | ?
C/C(=N\NC(=O)c1cc(O)ccc1O)c1cccc(NC(=O)c2ccc(Cl)cc2)c1 | - | -86 | ? | - | ? | -
Cc1cccc(C(=O)N[C@H](C(=O)Nc2ncc(C)s2)C(C)C)c1 | 11µM | ? | - | - | - | -
CCC(Oc1ccccc1)C(=O)N1CCN(c2ccccn2)CC1 (stereo not drawn) | - | - | - | - | - | -
CCOc1cc(N2CCOCC2)c(OCC)cc1NS(=O)(=O)c1ccc(Cl)s1 | - | - | 4.11µM | - | - | ?
C[N+]1(CCCOC(=O)C2(c3ccccc3)CCCC2)CCOCC1 | ? | - | - | 11.2µM | - | -
CCCn1c(C(C)Nc2nc(-c3ccc(OC)cc3)cs2)nc2ccccc21 (stereo not drawn) | - | - | - | - | - | -
CCN(CC)/[N+]([O-])=N/OCOC(=O)c1ccccc1OC(C)=O | - | . | . | - | . | .
O=C(Nc1ccccc1)Nc1csc2ccccc12 | ? | . | ? | 18µM | - | -
S=c1nc(-c2cc(Cl)ccc2Cl)[nH][nH]1 | - | - | - | - | - | -
Cc1cccc(NC(=S)NC2CC3CCCC(C2)N3Cc2cccs2)c1 (stereo not drawn) | - | -78 | ? | - | - | ?
NS(=O)(=O)c1ccc(N2N=C(c3ccccc3)CC2c2ccc(Br)cc2)cc1 (stereo not drawn) | ? | - | ? | 28µM | . | ?
CCN=C1S/C(=C\c2cc(OCC)c(O)cc2Br)C(=O)N1CC | - | - | 20.6µM | - | - | 18.4µM
COc1cccc(Cn2nnc(C(=O)NCCc3ccc(Cl)cc3)c2N)c1 | ? | - | - | 18µM | - | -
O=C1C(=C(I)I)c2ccccc2-c2ccccc21 | 6.3µM | -101 | 5.2µM | 11µM | - | ?
Cc1ccc(CNC(=O)CSc2nc3ccsc3c(=O)n2NC(=O)c2ccccc2)cc1 | - | - | - | - | - | -
CCc1nc2sc3c(c2c(=O)n1NC(=O)CCl)CCCC3 | - | -77 | ? | - | - | -
